# Pf Dd2 growth: Plasmodium falciparum Dd2 growth inhibition | 120,000 tested, 4.3% active | Potency, µM (titrated, usually from 28.9 µM), actives largely listed as inhibitors | P. falciparum Dd2 growth, SYBR Green, 72 h; active = well fitted inhibition curve with a large enough effect; also: nearly all actives have a fitted effect of over 65% in size
#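 Readout: SYBR Green fluorescence, 485 nm excitation, 535 nm emission, after ~16 h lysis at 37C. Before that, Dd2-infected red cells (2.5% hematocrit) grew 72 h with compound, 29 uM top final concentration.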
# A number is an active result; n = inactive; [ ] = another dose, or the depositor's remark. The full list was thinned out, with hits kept by preference.
SMILES,Pf Dd2 growth
O=C(O)c1cc(-c2cn[nH]c2)cc(S(=O)(=O)N2CCSCC2)c1,n
O=C(NCc1ccncc1)C1CN(Cc2ccoc2)CC12CCOCC2 (centres undefined),n
COc1ccccc1C(=O)NCC1Cn2cccc2C(=O)N1C (centres undefined),n
Cn1c(CNC(=O)CCc2ccnc(N3CCCC3)c2)nc2ccccc21,n
CCCCN1C(=O)[C@@H]2C[C@@H](O)CN2C2(CN(Cc3ccoc3)C2)C1=O,n
CNc1cc(C2CC(NC(=O)COc3ccc(Cl)cc3C)C2)nc(N)n1 (centres undefined),7.9µM
CCc1ccccc1NC(=O)c1cc(S(=O)(=O)N2CCC(C)CC2)cn1C,n
CCOC(=O)c1ccc(NC(=O)CCc2c(C)nc3c(c(C)nn3-c3ccccc3)c2C)cc1,n
CC1=NS(=O)(=O)N(Cc2ccccc2)C=C1C(=O)OCc1c(C)noc1C,n
CCC1Oc2ccc(NC(=O)C3CC3)cc2CN(Cc2cc(F)cc(F)c2)C1=O (centres undefined),n
COc1cccc(Nc2cc(C)nc3nc(-c4ccc(Cl)cc4)nn23)c1,n
O=C(c1ccccc1-c1nn[nH]n1)N1CCOCC(O)(CN2CCCC2)C1 (centres undefined),n
Clc1ccccc1C1(c2ccnc(CC3CC3)n2)CCNCC1,5µM
CN1CC(=O)N(C2CCCNCC2)Cc2c(NCc3ccc4c(c3)OCO4)ncnc21 (centres undefined),n
CCOCCOC1CCN(S(=O)(=O)c2ccccc2)CC1,n
COc1cc2cc(CN3CCC(N(C)C)C3)c(-c3cccc(Cl)c3)nc2cc1OC (centres undefined),7.9µM
O=C(NC[C@H]1O[C@@H](CO)[C@@H](O)[C@H]1N1CCc2ccccc2C1)Nc1cccc(Cl)c1,n
Cc1cc(C)c(NC(=O)CSc2ncc3c(n2)-c2cc(Cl)ccc2N(C)S3(=O)=O)c(C)c1,n
Cn1nccc1C(=O)N1[C@H]2CC[C@@H]1c1cnc(-c3ccccc3)nc1C2,n
COc1ccc(C)cc1NC(=O)C1N(C(C)C)C(=O)C12CCCC2 (centres undefined),n
CN(C)C(=O)c1ccc(-c2ncc3c(n2)OCCN(CC2CC2)C3=O)cc1,n
CCC(C)NC(=O)CSc1nc2cc3c(cc2c(=O)n1CCCCCC(=O)NCc1ccc2c(c1)OCO2)OCO3 (centres undefined),n
CN(C)C[C@@H]1CN(C)C[C@H]1NC(=O)c1ccc(F)c(F)c1,n
CC1=C(C(=O)Nc2ccc(C)cc2C)C(c2cc(Br)ccc2F)n2ncc(C(=O)Nc3ccc(C)cc3)c2N1 (centres undefined),0.891µM
O=S(=O)(Nc1nc2n(n1)C(c1ccc(F)cc1)C=C(c1ccc(Cl)cc1)N2)c1ccccc1 (centres undefined),n
SMILES,Pf Dd2 growth
COc1ccc(NC(=O)C2CCCN(c3cnc4nc(C)c(C)nc4c3)C2)c(C)c1 (centres undefined),n
Cc1cccc(N2CCN(C(=O)CCNS(=O)(=O)c3ccc4c(c3)CCN4C(=O)C3CC3)CC2)c1C,n
CCN(CC)C(=O)CCc1c(C)nn(-c2ccccc2)c1Oc1ccccc1,10µM
COc1ccc(-c2ccc3nc(-c4cc(F)ccc4F)oc3c2)c(OC)c1OC,n
CC(C)C(=O)N1CCCCCCNC(=O)[C@@H]2C[C@@H](C(=O)N3CCN(c4ccccn4)CC3)C[C@@H]21,n
COc1ccc(-n2nc(C(=O)Nc3cccc(C)n3)c3c4ccccc4n(C)c3c2=O)cc1,n
COCCN(C)C[C@@H]1CN(C(=O)c2csc(C(C)C)n2)C[C@@H]1CO,n
Cn1nnnc1SCCNCc1ccc(F)cc1,n
COc1ccccc1CCN1CCCC(CN(C)C(=O)C(=O)c2cccn2C)C1 (centres undefined),14µM
CC(C)NC(=O)C[C@@H]1c2nc(NC(=O)c3ccc(F)cc3)sc2C[C@@H]2[C@](C)(CO)[C@H](O)CC[C@]21C,n
O=C(Nc1cccc(C(F)(F)F)c1)N1CCC(N2CC3CC(C2)[C@H]2CCCC(=O)N2C3)CC1 (some centres undefined),n
O=C(Nc1nc(-c2ccccc2)ns1)c1ccc(Cl)cc1,n
Cc1cnc(CC2CCN(S(=O)(=O)c3cn(C)cn3)C2)n1Cc1ccccc1 (centres undefined),n
O=C(NCCc1ccccc1)N(C1CCOCC1)C1CCN(Cc2ccccc2)CC1,5.6µM
CCCCC(=O)NC1CC(=O)N(c2ccc3c(c2)OCCO3)C1 (centres undefined),n
Cc1ccccc1Cn1c2ccccc2c2cnn(CC(=O)NCc3cccc(Cl)c3)c(=O)c21,n
CC(C)S(=O)(=O)N1CCC(Nc2cccnc2)C1 (centres undefined),n[5.79 µM]
COc1cc(Cl)c(C)cc1NC(=O)CN1C(=O)C(c2ccccc2)=NC12CCCC2,11.2µM
CCOC(=O)c1noc2ncnc(N(CCC(=O)OC)c3ccccc3)c12,n
CCS(=O)(=O)c1ncc(Cl)c(C(=O)N(Cc2ccccc2)c2ccc(OC)cc2)n1,n
O=C(O)c1cnc(NCc2ccncc2)nc1-c1ccccc1,n
CCOC(=O)c1c(NC(=O)COc2ccccc2F)sc2c1CCCC2,n
Clc1ccccc1C1(c2ccnc(NCc3ccccc3)n2)CCNCC1,4.5µM
COc1ccc(Br)cc1CNC(=O)c1ccc2c(c1)N(Cc1ccc(C)cc1)CCS2,n
CC1CCN(C(=O)Cn2c(-c3cccs3)cc3cc(Cl)ccc32)CC1,n
SMILES,Pf Dd2 growth
COc1ccc(-c2nnc(SCC(=O)N3CCCCC3)o2)cc1,n
Cc1nc2c(c(-c3ccc(O)cc3)n1)CN(CC1CC1)CC2,n
CN(C(=O)NCc1ccc(F)cc1)C1CCc2nn(CC3CC3)c(=O)n2CC1 (centres undefined),n
COc1ccc2[nH]c3c(c2c1)CCN(C)C31CCN(C(=O)c2ccc(C)nc2)CC1,n
CNCCN1C(=O)CC[C@H]2CN(C(=O)c3ccc(Cl)cn3)CC[C@H]21,n
CC(C)(C)CNCC1(O)CCCN(Cc2cccc(F)c2F)C1=O (centres undefined),4.47µM
COc1ccc(Cn2c(SCc3ccc(C(=O)NC4CCCCC4)cc3)nc3ccncc32)cc1,7.9µM
COc1cccc(N2C(=O)NC(=NC3CCCCC3)C23CCCN(C(=O)c2ccccc2F)C3)c1 (centres undefined),n
COc1ccc(CNC(=O)CSc2ncc3c(n2)-c2ccc(Cl)cc2N(Cc2ccccc2)S3(=O)=O)cc1,n
COc1cccc(CCC(=O)NC2CCN(c3cc(-c4ccccc4)[nH]n3)CC2)c1,n
CCc1cccc(-n2nnnc2N2CCN(C(=O)Nc3ccc(C)c(Br)c3)CC2)c1,n
COc1cc(-c2cc3c(nc2-c2ccccc2)nc(C(=O)NCCN(C)C)n3C)ccn1,n
COc1ccc2nc(C[C@@H]3C[C@@H](C(C)C)[C@H](CNC4CCCCC4)C=C3C)[nH]c2c1,2.82µM
CN1CCCCCCN(Cc2ccc3[nH]ccc3c2)[C@H]2CCC[C@H]2C1=O,2µM
COc1cc(-c2nc(-c3ccccc3)c(-c3ccc(Br)cc3)[nH]2)cc(OC)c1O,1.4µM
CCC(CC)C(=O)NC[C@@H]1C=C(C)[C@H](Cc2nc3ccc(F)cc3[nH]2)C[C@H]1C(C)C,n
COc1ccc(C2Nc3ccccc3-c3cc(C)nn32)cc1OC (centres undefined),n
CC(C)(C)C1CCC2(CC1)NC(=O)N(CC(=O)Nc1ccc3c(c1)OCCO3)C2=O (centres undefined),7.9µM
CCC(C)NC(=O)CSc1nc2n[nH]c(C)c2c(=N)n1-c1ccc(C)c(Cl)c1 (centres undefined),n
Cc1noc(C)c1-c1cc2c(c(-c3cccnc3)c1)C(=O)N(C)C2,n
Cc1cc(C)cc(OCC(=O)Nc2ccc(Cl)cc2C(=O)c2ccccc2)c1,n
COc1ccc(CNC(=O)c2ccc(NC(=O)N3CCCCc4ccccc43)cc2)cc1,n
COCC1CN(C)CC12CCN(C1CCOCC1)CC2 (centres undefined),n

# High-throughput results (PubChem)
